This passage reports growth results from PubChem BioAssay (NCI).

Test systems include DU-145 prostate; K-562 leukemia; MALME-3M melanoma; MDA-MB-231 breast; RXF 393 renal; SF-268 CNS; SF-295 CNS; SF-539 CNS; UACC-257 melanoma; M14 melanoma; HCT-15 colon; SNB-75 CNS; SNB-19 CNS; U251 CNS; PC-3 prostate; SK-MEL-5 melanoma; UACC-62 melanoma; LOX IMVI melanoma; SK-MEL-28 melanoma.
Holding throughout (assay): NCI-60 one-dose screen, 48 h (100 = growth as untreated, 0 = no growth, -100 = all killed)
Common to all, as to conditions: 10 µM unless noted

Molecules are shown by their SMILES. Compounds without any hit were thinned out: in the full panel of roughly 83,000, 20% have a hit.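 Treatment: one concentration, 48 hours, 96-well format. Scoring: percent growth, with anything below 10 considered active.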 Unmarked numbers belong to inactive results. Calls of active or inactive are those of the source.

Consider `O=C(CCCCCCN1CC(=O)N2[C@@H](C3CC3)c3[nH]c4ccccc4c3C[C@H]2C1=O)NO`, for which the growth in the assay on DU-145 prostate is 70.9%; with K-562 leukemia, 21.5%; in the assay with MALME-3M melanoma, 10.1%; in the assay on MDA-MB-231 breast it was 83.7%; in the assay on RXF 393 renal, 76.5%; with SF-268 CNS it was 93.6%. In addition, the growth in the assay on SF-295 CNS is 74.9%; with SF-539 CNS, 60.7%; with UACC-257 melanoma it was 41.9%; with M14 melanoma it was 60.2%; with HCT-15 colon, 92.9%; with SNB-75 CNS, 58.7%. The growth with SNB-19 CNS is 68.4%; in the assay on U251 CNS, 53.1%; with PC-3 prostate it was 74.7%; with SK-MEL-5 melanoma it was 44.1%; with UACC-62 melanoma it was 31.8%; with LOX IMVI melanoma it was 33.2%. The growth in the assay with SK-MEL-28 melanoma is 32.3%.
Turning to `Cc1ccc(Nc2nc(SC(C)C)nc(-c3ccccc3)c2C#N)cc1`, the growth with DU-145 prostate is 104%; in the assay on K-562 leukemia it was 103%; with MALME-3M melanoma it was 75.3%; with MDA-MB-231 breast, 82.1%; with RXF 393 renal, 84.1%; in the assay with SF-268 CNS, 82%. For the same molecule, the growth with SF-295 CNS is 93.9%; in the assay on SF-539 CNS it was 84.3%; in the assay on UACC-257 melanoma, 113%; in the assay with M14 melanoma, 116%; with HCT-15 colon, 95.1%; in the assay with SNB-75 CNS, 91.1%. For the same molecule, the growth was 97.1% with SNB-19 CNS; 103% in the assay on U251 CNS; 99.9% in the assay with PC-3 prostate; 83.5% with SK-MEL-5 melanoma; 95.5% in the assay with UACC-62 melanoma; 96.4% with LOX IMVI melanoma. Moreover, the growth in the assay on SK-MEL-28 melanoma was 96.8%.
Take `Cc1[nH]c(C(=O)Nc2ccc(C(N)=O)cc2N2CCOC(C)C2)c(Cl)c1Cl` (configuration not stated): the growth with DU-145 prostate is 104%; with K-562 leukemia, 92.2%; in the assay on MALME-3M melanoma, 99.1%; in the assay with MDA-MB-231 breast, 95.7%; in the assay on RXF 393 renal, 102%; in the assay on SF-268 CNS it was 98.8%. In addition, the growth is 103% in the assay with SF-295 CNS; 95.7% with SF-539 CNS; 108% in the assay on UACC-257 melanoma; 101% with M14 melanoma; 93.7% in the assay with HCT-15 colon; 62.3% with SNB-75 CNS. The growth with SNB-19 CNS was 92.7%; with U251 CNS it was 98.6%; in the assay on PC-3 prostate it was 96.7%; with SK-MEL-5 melanoma, 97.2%; with UACC-62 melanoma, 91.1%; in the assay on LOX IMVI melanoma it was 94%. Moreover, in the assay with SK-MEL-28 melanoma, the growth is 108%.
On to `COc1cc2cc(Oc3ccc(NC(=O)Nc4ccc(F)c(C(F)(F)F)c4)cc3)c(C)nc2cc1OCCN(C)C`, for which the growth with DU-145 prostate is 106%; with K-562 leukemia, 3.63% (active); in the assay with MALME-3M melanoma, 92.7%; in the assay on MDA-MB-231 breast, 103%; in the assay with RXF 393 renal, 76.5%; with SF-268 CNS it was 98.5%. The growth in the assay on SF-295 CNS was 104%; with SF-539 CNS it was 102%; in the assay on UACC-257 melanoma it was 105%; with M14 melanoma, 95.7%; with HCT-15 colon it was 29.2%; in the assay on SNB-75 CNS, 98.8%. Besides, the growth is 99.8% in the assay with SNB-19 CNS; 100% in the assay on U251 CNS; 92% with PC-3 prostate; 90.9% with SK-MEL-5 melanoma; 106% with UACC-62 melanoma; 54% with LOX IMVI melanoma. In the assay on SK-MEL-28 melanoma, the growth is 81%.
For the molecule `CN(C)S(=O)(=O)c1ccc(-c2nc(C(Cl)Cl)nc3cc(-c4ccccc4)nn23)cc1`, the growth with DU-145 prostate was 79.2%; in the assay with K-562 leukemia, 52.2%; in the assay on MALME-3M melanoma, 15.3%; in the assay with MDA-MB-231 breast, 48.8%; in the assay with RXF 393 renal, 84.4%; in the assay on SF-268 CNS it was 88.2%. Moreover, the growth was 86.7% in the assay with SF-295 CNS; 77.8% in the assay on SF-539 CNS; 105% in the assay with UACC-257 melanoma; 74% with M14 melanoma; 47.7% in the assay on HCT-15 colon; 84.7% in the assay with SNB-75 CNS. The growth in the assay on SNB-19 CNS is 85.2%; in the assay on U251 CNS, 66.2%; in the assay with PC-3 prostate it was 87.7%; with SK-MEL-5 melanoma, 92%; in the assay with UACC-62 melanoma it was 11.7%; in the assay on LOX IMVI melanoma it was 44.5%. Besides, the growth in the assay on SK-MEL-28 melanoma is -4.08% (active).
`COC(=O)CCSC1=C(C)C(=O)c2ccccc2C1=O`: the growth in the assay on DU-145 prostate is 111%; with K-562 leukemia it was 38.4%; in the assay with MALME-3M melanoma it was 104%; in the assay on MDA-MB-231 breast, 75.6%; in the assay on RXF 393 renal it was 87.3%; with SF-268 CNS, 97.4%. The growth in the assay with SF-295 CNS was 102%; in the assay on SF-539 CNS, 78.6%; with UACC-257 melanoma, 106%; in the assay on M14 melanoma, 107%; in the assay on HCT-15 colon it was 58.5%; in the assay with SNB-75 CNS it was 89.6%. Further, the growth is 96.5% with SNB-19 CNS; 85.1% with U251 CNS; 72.6% with PC-3 prostate; 84.2% in the assay with SK-MEL-5 melanoma; 70.9% with UACC-62 melanoma; 52.2% in the assay on LOX IMVI melanoma. In addition, in the assay with SK-MEL-28 melanoma, the growth is 106%.
With `OCC(Nc1ncnc2ccc(-c3cnc4cnccn34)cc12)c1ccccc1` (configuration not stated), the growth in the assay with DU-145 prostate was 47.4%; with K-562 leukemia it was 60.2%; in the assay with MALME-3M melanoma it was 81.5%; in the assay with MDA-MB-231 breast it was 83.2%; with RXF 393 renal, 65.4%; in the assay with SF-268 CNS, 75.9%. Moreover, the growth with SF-295 CNS is 64.7%; with SF-539 CNS, 79%; in the assay with UACC-257 melanoma, 80.7%; in the assay with M14 melanoma it was 93.3%; in the assay on HCT-15 colon, 92.3%; with SNB-75 CNS, 85.6%. Besides, the growth was 70.6% in the assay with SNB-19 CNS; 88.5% in the assay on U251 CNS; 79.9% in the assay on PC-3 prostate; 37.5% with SK-MEL-5 melanoma; 74.1% in the assay with UACC-62 melanoma; 85.2% in the assay on LOX IMVI melanoma. For the same molecule, the growth in the assay with SK-MEL-28 melanoma was 97.8%.
Consider `COc1ccc(-c2c(C(N)=O)c(N)n(Cc3nc4ccccc4[nH]3)c(=O)c2C#N)c(OC)c1`, for which the growth with DU-145 prostate was 112%; with K-562 leukemia, 101%; in the assay on MALME-3M melanoma it was 93.2%; with MDA-MB-231 breast, 92.1%; in the assay with RXF 393 renal it was 117%; with SF-268 CNS, 102%. In addition, the growth in the assay with SF-295 CNS is 104%; in the assay with SF-539 CNS it was 97.9%; in the assay on UACC-257 melanoma it was 112%; with M14 melanoma, 102%; in the assay on HCT-15 colon, 98.4%; in the assay with SNB-75 CNS it was 88.3%. Also, the growth in the assay with SNB-19 CNS is 98.7%; in the assay on U251 CNS, 97.2%; with PC-3 prostate it was 97.4%; in the assay on SK-MEL-5 melanoma, 97.3%; with UACC-62 melanoma, 91.6%; with LOX IMVI melanoma, 96.4%. In addition, in the assay with SK-MEL-28 melanoma, the growth is 109%.
